Experimental data reported in PubChem BioAssay (NCI).
The panel holds about 79,000 compounds, 15% with a hit somewhere; the sample as a whole holds those more often. Unmarked numbers belong to inactive results. Calls of active or inactive are those of the source. Rule as the data show it: active = growth inhibition above about 70%; inactive = the rest.

Key:
[1] = NCI Yeast Anticancer Drug Screen. Data for the rad50 strain (AID 155);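 also: 0% = growth of vehicle-only cultures of the same strain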; conditions: S. cerevisiae rad50 strain growth inhibition, active compounds read high
Method in brief: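 Vehicle-treated cultures provide the reference for the growth inhibition reported for compound-exposed, repair-deficient yeast.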

[2] = NCI Yeast Anticancer Drug Screen. Data for the mec2-1 strain (AID 157); conditions: S. cerevisiae mec2-1 strain, active compounds read high
Method in brief: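 Test agents were screened against the mec2-1 yeast strain, with defined DNA repair or cell cycle alteration. Growth was scored as inhibition against vehicle-only controls.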

[3] = NCI Yeast Anticancer Drug Screen. Data for the sgs1 mgt1 strain (AID 161);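 also: 0% = growth of cultures given vehicle only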; conditions: S. cerevisiae sgs1 mgt1 strain, active compounds read high
Method in brief: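 Inhibition of yeast growth, normalised to vehicle-treated controls, is reported for a strain bearing genetic alterations in DNA damage repair.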

[4] = NCI Yeast Anticancer Drug Screen. Data for the cln2 rad14 strain (AID 165);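 also: 0% = growth equal to vehicle treated cultures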; conditions: S. cerevisiae cln2 rad14 strain, active compounds read high
Method in brief: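 Growth of compound-exposed yeast (cln2 rad14 genotype) measured and expressed as inhibition relative to vehicle.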

[5] = NCI Yeast Anticancer Drug Screen. Data for the bub3 strain (AID 167); conditions: S. cerevisiae bub3 mutant strain, active compounds read high
Method in brief: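 Mutant yeast screening strain plus compound; vehicle-treated cultures serve as the 0% inhibition reference.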

[6] = NCI Yeast Anticancer Drug Screen. Data for the mlh1 rad18 strain (AID 175); conditions: S. cerevisiae mlh1 rad18 strain growth inhibition, active compounds read high
Method in brief: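 In this whole-cell yeast screen, a strain with altered DNA damage repair is challenged with compound, and its growth is measured against matched vehicle-treated controls.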

[7] = at 5.0 µM (retest, dose inferred, filed as 0.5)
[8] = at 50.0 µM (retest, dose inferred, filed as 5.0)

Row | SMILES | growth inhibition [1, 7] | growth inhibition [1, 8] | growth inhibition ([1]; at 50.0 µM) | growth inhibition [2, 7] | growth inhibition [2, 8] | growth inhibition ([2]; at 50.0 µM) | growth inhibition [3, 7] | growth inhibition [3, 8] | growth inhibition ([3]; at 50.0 µM) | growth inhibition [4, 7] | growth inhibition [4, 8] | growth inhibition ([4]; at 50.0 µM) | growth inhibition [5, 7] | growth inhibition [5, 8] | growth inhibition ([5]; at 50.0 µM) | growth inhibition [6, 7] | growth inhibition [6, 8] | growth inhibition ([6]; at 50.0 µM)
1 | CCCCCCCCC1CCNCC1 | 39% | 28% | 85.5% (active) | -6% | 47% | 87.7% (active) | 26% | 71% (active) | 92.2% (active) | 33% | 38% | 72.5% (active) | 36% | 62% | 90.3% (active) | 20% | 23% | 89.8% (active)
2 | C/C(=N\NC(=S)N1CCN(Cc2ccccc2)CC1)c1ccccn1 | 23% | 76% (active) | 90.3% (active) | 23% | 85% (active) | 88.8% (active) | 12% | 80% (active) | 31.2% | 8% | 73% (active) | -14.7% | 31% | 96% (active) | 11.7% | 15% | 74% (active) | 81.6% (active)
3 | Cc1cccc(C)c1N1C(=O)C2Nc3ccccc3SC2C1=O (configuration not stated) | 7% | 93% (active) | 98.5% (active) | -1% | 94% (active) | 98.7% (active) | 3% | 96% (active) | 98.4% (active) | 2% | 90% (active) | 95.8% (active) | 1% | 94% (active) | 98.3% (active) | 11% | 95% (active) | 98.5% (active)
4 | CCCCOc1c(OCCCC)c(=O)c1=O | 78% (active) | 54% | -13.6% | 88% (active) | 79% (active) | -48.5% | 14% | 19% | -31.6% | 37% | 48% | 16.4% | 54% | 54% | -26.6% | 78% (active) | 55% | 40.5%
5 | Nc1cc2c(c[n+](CCCCCCCCCC[n+]3cc4c5ccccc5c(N)cc4c4ccccc43)c3ccccc23)c2ccccc12 | 20% | 94% (active) | 88% (active) | 36% | 96% (active) | 91.8% (active) | 56% | 95% (active) | 85% (active) | 16% | 92% (active) | 87.8% (active) | 58% | 95% (active) | 81% (active) | 63% | 95% (active) | 83.6% (active)
6 | C/C=C(\C)C(=O)OC1C(C)C2(O)C(C=C(CO)CC3(O)C(=O)C(C)=CC32)C2C(C)(C)C12OC(=O)CCCCCCCCC (configuration not stated) | 0% | 85% (active) | 79% (active) | -3% | 90% (active) | 84.1% (active) | -15% | 89% (active) | 83.4% (active) | 24% | 86% (active) | 75.7% (active) | 33% | 89% (active) | 80.9% (active) | 22% | 86% (active) | 81.6% (active)
7 | O=C(CC(c1ccccc1Cl)C(C(=O)O)c1ccccc1)c1ccccc1 (configuration not stated) | 4% | 72% (active) | 81% (active) | 4% | 71% (active) | 71.7% (active) | 6% | 72% (active) | 92.5% (active) | 6% | 83% (active) | 91.5% (active) | -4% | 67% | 43.6% | -1% | 78% (active) | 92.1% (active)
8 | O=C(O)CCCc1ccc2c(c1Br)C=CC2 | 10% | 68% | 72.3% (active) | 13% | 72% (active) | 63.6% | 11% | 73% (active) | 87.2% (active) | 11% | 74% (active) | 72.9% (active) | 8% | 86% (active) | 94% (active) | 3% | 76% (active) | 79.6% (active)
9 | O=C(CCl)Oc1c(Br)cc(-c2ccccc2)cc1Br | 32% | 95% (active) | 77.3% (active) | 42% | 99% (active) | 56.1% | 65% | 99% (active) | 88.8% (active) | 57% | 97% (active) | 41.9% | 30% | 98% (active) | 16.9% | 73% (active) | 95% (active) | 82.2% (active)
10 | CC(C)N(CN1C(=O)N/C(=C/c2cccc(/C=C3/NC(=O)N(CN(C(C)C)C(C)C)C3=O)c2)C1=O)C(C)C | 7% | 8% | 21% | -15% | -11% | 2.95% | -1% | 3% | -2.5% | -19% | -15% | 63.4% | 12% | 30% | 17.6% | 7% | 8% | -4.65%
11 | COc1cc(C(=O)NC(CCC(=O)O)C(=O)O)ccc1N(C)Cc1cnc2nc(N)nc(N)c2n1 (configuration not stated) | -4% | 66% | 89.8% (active) | -3% | 93% (active) | 97.2% (active) | -7% | 44% | 83.8% (active) | 2% | -10% | -21.4% | -6% | -6% | 40.4% | -51% | 29% | 74.1% (active)
12 | COc1cc(C(c2cc3c(cc2O)OCO3)N2CCOCC2)cc(OC)c1OC (configuration not stated) | 0% | 23% | 35.5% | -23% | 13% | 67.7% | -3% | 28% | 17% | 4% | 8% | 20.6% | 2% | 11% | 7.1% | -4% | 21% | 19%
13 | CCCCCCC(C)c1ccccc1O (configuration not stated) (tested in a mixture with another compound) | 25% | 96% (active) | 92.2% (active) | 24% | 100% (active) | 94% (active) | 25% | 100% (active) | 94% (active) | 25% | 100% (active) | 93.6% (active) | 37% | 99% (active) | 93% (active) | 38% | 99% (active) | 92.2% (active)
14 | CCCCCCCCOc1ccc(/C=C/C(C)=N/NC(N)=NC)cc1OC | 98% (active) | 98% (active) | 98.7% (active) | 98% (active) | 99% (active) | 99% (active) | 82% (active) | 99% (active) | 38.7% | 72% (active) | 93% (active) | 98.3% (active) | 97% (active) | 99% (active) | 99% (active) | 99% (active) | 98% (active) | 98.5% (active)
15 | Cc1cc(/C=C/c2cccc[n+]2C)c(C)n1-c1ccccc1 | 4% | 85% (active) | 96% (active) | -1% | 93% (active) | 91.6% (active) | 1% | 90% (active) | 95.8% (active) | -4% | 85% (active) | 90.8% (active) | -8% | 85% (active) | 17.1% | 6% | 94% (active) | 93.7% (active)
16 | O=Nc1cc(-c2ccccc2)c2ccccc2c1O | 14% | 86% (active) | -2.65% | 14% | 96% (active) | 31.9% | 6% | 93% (active) | -10.4% | 15% | 97% (active) | 97.5% (active) | 22% | 95% (active) | 97.4% (active) | 23% | 96% (active) | 2.45%
17 | N#CC1C=C(Cl)c2ccc(Cl)cc2N1C(=O)c1ccccc1 (configuration not stated) | 2% | 96% (active) | 98.8% (active) | 17% | 99% (active) | 99.2% (active) | 3% | 99% (active) | 99.3% (active) | 2% | 99% (active) | 99.4% (active) | 0% | 98% (active) | 98.3% (active) | 23% | 99% (active) | 99.2% (active)
18 | O=C(O/N=C1/CCCC/C1=C\c1ccccc1)c1ccccc1 | 24% | 86% (active) | 76.2% (active) | 17% | 95% (active) | 88.3% (active) | 51% | 94% (active) | 85.8% (active) | 47% | 97% (active) | 87% (active) | 53% | 94% (active) | 81.1% (active) | 19% | 82% (active) | 81.7% (active)
19 | C1=C(c2ccccc2)C(c2ccc(OCCN3CCCCC3)cc2)Oc2ccccc21 (configuration not stated) | 39% | 99% (active) | 99.3% (active) | 9% | 99% (active) | 99.5% (active) | 24% | 99% (active) | 97.5% (active) | 25% | 99% (active) | 98.1% (active) | 35% | 99% (active) | 98.8% (active) | 16% | 99% (active) | 99.5% (active)
